Laboratory results taken from ChEMBL document CHEMBL3988442, “University of Dundee, Small-Polar-MMV Screening Library” (2021).
The whole screen tested about 48,000 compounds, of which about 13,000 (27%) showed an effect of 50% or more. This is one part of the list.

Each compound was assayed on Wolbachia pipientis (assay: Anti-Wolbachia Cell-Based Screen). Conditions: 5 µM.
Type: functional
Parameters: scale not given: in the data most compounds retested in dose-response had high values

SMILES | Percent Effect [%]
CCOC(=O)N1CCN(c2nc(C)ncc2CC)CC1 | -1.601
Cc1noc(C2CCCN(C(=O)c3ccc(F)cc3F)C2)n1 (stereo not given) | -2.652
CCc1noc(CN2CCN(C(=O)c3ccccc3F)CC2)n1 | 117.4
COCCN1CCO[C@@H]2CN(C(=O)Cc3cccc(F)c3)CC[C@@H]2C1.O=C(O)C(F)(F)F | 6.529
COc1ccc(C(C)=O)c(OCC(=O)NC(C)c2ccc(F)cc2)c1 (stereo not given) | 9.317
COCC(=O)N1CCC2(CC1)CN(CC1CC1)c1ccc(F)cc12 | 102.5
CSCCC(C)(O)CNC(=O)Nc1ccccc1C (stereo not given) | 6.778
COc1ccc(CCc2nnc(NC(=O)C3CC34CCC4)s2)cc1OC (stereo not given) | 134.8
Cc1c(NCCOCC(F)(F)F)cccc1C(=O)N1CCCC1 | 1.47
CN(Cc1cc(C2CC2)[nH]n1)C(=O)c1ccccc1C1CCNC1 (stereo not given) | 6.983
CN(CCc1ccncc1)C(=O)c1sccc1OC(F)F | -13.92
Cc1cccc(N2CCOCC3(C2)CN(c2ccoc2)C(=O)CO3)n1.O=C(O)C(F)(F)F (stereo not given) | 101.1
COc1cc(C)sc1C(=O)NCCNc1ccccc1 | -4.959
O=C1CC[C@H]2[C@H](CCN2C(=O)C2CCCO2)N1Cc1ccncc1 (stereo not given in full) | 9.155
Cc1cccc(N(CCC(N)=O)C(=O)c2ccnc(C)n2)c1 | -10.53
CCN1CCC(NC(=O)CNC(C)Cn2cccn2)CC1 (stereo not given) | 5.956
O=C([C@@H]1Cc2[nH]cnc2CN1Cc1cc2ccccc2o1)N1CCCC1 | 9.512
COc1ccc(S(=O)(=O)NCc2cccnc2N(C)C)cc1F | -8.756
CS(=O)(=O)CCS(=O)(=O)Cc1cc(Cl)c2c(c1)OCCCO2 | -7.786
CC(C)NC(=O)N1CCc2c(CNc3ncccn3)cncc2C1.Cl | -8.609
CCNC(=O)[C@@H]1C[C@@H](N)CN1Cc1ccc(Sc2ccc(C)cc2)o1 | 5.501
CCc1nc2n(n1)CC(NCc1cnc(-c3ccccc3)nc1)CC2 (stereo not given) | 109.3

SMILES | Percent Effect [%]
O=C(C1CCCN(Cc2cccnc2)C1)N1CCc2sccc2C1 (stereo not given) | 6.643
COc1cc(C(=O)N2CC[C@@H](NC(=O)c3ccccn3)[C@H](O)C2)ccn1 | -8.714
CC1(C(=O)N2CCN(c3ncccn3)CC2)CNCCO1 (stereo not given) | 48.6
CC(NCc1ccncc1)c1cc(F)ccc1N1CCN(C)CC1 (stereo not given) | -0.924
CC(C)c1n[nH]c(C2CN(C(=O)c3cc(C4CC4)on3)CCO2)n1 (stereo not given) | 113.9
CC(C)c1ccc(-c2nnn(CCNS(C)(=O)=O)n2)cc1 | -15.95
CC(NCCn1cccn1)c1cc(F)ccc1F (stereo not given) | 17.19
COc1ccc(OCC(=O)NS(=O)(=O)c2ccc(Br)s2)cc1 | 71.28
Cc1nc(O)cc(C2CCN(Cc3ccc(F)c(F)c3)C2)n1.O=C(O)CC(O)(CC(=O)O)C(=O)O (stereo not given) | 92.59
O=C(c1ccc(C2CCCO2)s1)N1CCS(=O)(=O)CC1 (stereo not given) | -17.24
CN(C)C(=O)CN1CCCc2c(F)cc(Br)cc21 | 1.685
CS(=O)(=O)N1CCc2[nH]cnc2C12CCN(C(=O)c1ccccc1)CC2 | -3.54
CCN(CC)CCNC(=O)C(C)OCC(F)(F)F (stereo not given) | -16.45
COCCN1CCCC(c2ccnc3c(C(N)=O)cnn23)C1 (stereo not given) | 97.31
COc1ccc(-c2cc(=O)n3c(n2)CCCCC3)cc1 | 99.63
O=c1[nH]nc(C2CC2)n1-c1cccc(Cl)c1 | 12.75
Cc1nn(-c2ccccn2)c(C)c1[C@@H]1C=C[C@@H](NC(=O)CCC(=O)O)C1 | -2.847
Cn1nc2c(cc1=O)CN(CC(=O)NC1CCCCNC1=O)CC2 (stereo not given) | 4.736
Cc1nc(NS(=O)(=O)c2cc(C)c(Br)cc2C)no1 | 12.58
CC1(C)OC(=O)N(CCCC(=O)c2ccc(F)cc2)C1=O | 116.7
C=C(C)CN(CC)S(=O)(=O)c1ccccc1C#N | -2.977
Cc1ccc(CC(=O)N2CC[C@@H]3NC(=O)CC[C@@H]32)cc1 | -5.727

SMILES | Percent Effect [%]
NC(=O)C(NC1CCN(Cc2ccc(F)cc2)CC1)c1ccccc1 (stereo not given) | 12
CN(Cc1cc(Br)cn1C)C(=O)c1cscn1 | 4.085
O=C(CN1CCCCCC1)NCc1cccnc1Oc1ccccc1 | -1.634
O=C(NCCCOCC1CC1)Nc1ccc(F)cc1 | 3.334
CCc1cnc(CN(C)C2CCN(CCn3cc(C#N)cn3)C2)o1 (stereo not given) | 85.15
CCN1CCO[C@@H]2CN(S(=O)(=O)c3cccs3)CC[C@@H]2C1.O=C(O)C(F)(F)F | 101.9
CN(CC1CN(Cc2cn3ccsc3n2)CCO1)c1cccnn1 (stereo not given) | 13.06
CNc1ncccc1CN1CCCCC1c1ccnc(N)n1 (stereo not given) | 116.5
Cc1cnn(CC2CN(Cc3cccnc3)CCO2)c1 (stereo not given) | 94.04
CC(C)c1nccn1C1CCCN(C(=O)c2ccc3nncn3c2)C1 (stereo not given) | 89.79
COC(=O)CCCC(=O)N1CCCCC1c1ccc(F)cc1 (stereo not given) | -3.374
CC(CCc1ccccc1)CC(=O)NC1CCN(CC(N)=O)CC1 (stereo not given) | -10.07
CCn1ccnc1CN1CCCN(C(=O)c2ccc(C#N)cc2)CC1 | -7.951
Cc1cc(NC(=O)N2CCN(C)CC2C)n(Cc2ccccc2)n1 (stereo not given) | -3.69
COc1c(C(=O)NCc2cccnc2)nnn1Cc1ccc(C)cc1 | 7.937
O=C(c1cscn1)N1CCn2cnc(COCC3CC3)c2C1 | -4.402
O=C(c1cc2c(s1)CCC2)N1CCC(c2ccncc2)CC1 | 202.7
CC(=O)N1CCCC2(C1)CN(C(=O)C1CCCCC1)CCO2 (stereo not given) | -22.57
O=C(c1ncoc1C1CC1)N1CCCN(CCCc2ccccc2)CC1 | 104.8
COc1cccc2c1OCCCN(Cc1ccc(C(N)=O)c(=O)[nH]1)C2 | -4.223
O=C(NCc1nc[nH]n1)c1cc(COc2cccc(F)c2)[nH]n1 | -19.41
